# Laboratory results as given in PubChem BioAssay AID588590 (National Center for Advancing Translational Sciences (NCATS), 2011).
# Screen size: about 390,000 compounds; about 4,000 (1%) were called active. Inconclusive results (about 7%) are left out. The call rests on the fitted dose curve; in most records, active means well fitted inhibition curve with a large enough effect; inconclusive means small, poorly fitted or top-dose-only effect, or another doubt; inactive means no such curve, though single readings can be large or run the other way. Only a selection was taken, and actives are over-represented in it overall.
# Molecular target: DNA polymerase iota (Homo sapiens) (UniProt Q9UNA4)
# Sequence (Q9UNA4 whole entry, looked up): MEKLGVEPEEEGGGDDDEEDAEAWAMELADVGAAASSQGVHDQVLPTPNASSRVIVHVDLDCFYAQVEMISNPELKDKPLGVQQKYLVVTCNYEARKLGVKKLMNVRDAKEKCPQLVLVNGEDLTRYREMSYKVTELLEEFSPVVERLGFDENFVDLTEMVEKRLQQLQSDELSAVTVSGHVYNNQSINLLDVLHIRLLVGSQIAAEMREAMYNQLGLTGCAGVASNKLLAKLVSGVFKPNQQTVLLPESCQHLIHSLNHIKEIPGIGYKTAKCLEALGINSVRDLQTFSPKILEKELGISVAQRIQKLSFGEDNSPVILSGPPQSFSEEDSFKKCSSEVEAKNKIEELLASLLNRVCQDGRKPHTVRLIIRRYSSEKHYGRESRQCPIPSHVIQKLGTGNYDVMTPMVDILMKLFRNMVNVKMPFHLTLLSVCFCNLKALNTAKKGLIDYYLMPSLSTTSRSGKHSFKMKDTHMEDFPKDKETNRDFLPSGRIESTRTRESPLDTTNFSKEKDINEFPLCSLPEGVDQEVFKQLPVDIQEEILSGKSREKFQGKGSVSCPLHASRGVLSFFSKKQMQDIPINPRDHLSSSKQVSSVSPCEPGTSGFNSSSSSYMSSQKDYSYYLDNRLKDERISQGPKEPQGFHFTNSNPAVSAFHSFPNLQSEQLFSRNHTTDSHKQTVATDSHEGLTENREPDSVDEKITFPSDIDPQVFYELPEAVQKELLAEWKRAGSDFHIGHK
# Experiment: qHTS for Inhibitors of Polymerase Iota
# Details: Pol iota fluorescent replication assay, 10 min; series mostly up to 115 µM; activity, negative = inhibition: at the top concentration
# Source text: DNA polymerases, such as Pol iota, are specifically involved in DNA repair. Pol iota specifically plays an important role in translesion synthesis, where the normal high-fidelity DNA polymerases cannot proceed and DNA synthesis stalls. […] Thus, while pol eta's (and most likely iota's) normal function is to protect humans against the deleterious consequences of DNA damage, under certain conditions they can have deleterious effects on human health. As a consequence, we propose to utilize a high throughput replication assay to identify small molecule inhibitors of pol iota.
# In a collaboration between the National Institute of Child Health & Human Development (NICHD) and NIH Chemical Genomics Center, a high-throughput, fluorescent screen was developed to screen the NIH Molecular Libraries Small Molecule Repository (MLSMR). This screen is used to identify inhibitors of pol iota.
# NIH Chemical Genomics Center [NCGC]
# NIH Molecular Libraries Probe Centers Network [MLPCN]
# Assay Submitter (PI): Roger Woodgate, NICHD)
# Three microliters of reagents (buffer in column 3 and 4 as negative control and 10 nM Pol iota in columns 1, 2, and 5-48) will be dispensed into 1,536-well black solid-bottomed plate. Compounds (23 nL) will be transferred via Kalypsys pin tool equipped with 1536-pin array. The plates will then be incubated for 15 min at room temperature, and 1 µL substrate (50 nM final concentration) will be added to start the reaction and kinetically read twice at 0 min and 10 min on the Viewlux reader.
# Potency means the concentration at half of the fitted maximal effect.
Compound,Potency,"activity, negative = inhibition"
CC(C)(C)c1ccc(CN2C(=O)CN=C(c3ccccc3)c3ccccc32)cc1,,-3.92% (inactive)
CC[C@H]1CN2CCc3cc(OC)c(OC)cc3[C@@H]2C[C@@H]1C[C@H]1NCCc2cc(OC)c(OC)cc21,inactive,
O=C1NC(=O)N(Cc2ccco2)C(=O)/C1=C\c1cccn1CCOc1ccccc1,22.4 µM (active),
O=C(Oc1ccc2c(c1)CCC2)N1CCOCC1,,35.3% (inactive)
Cc1ccc(NC(=O)CN(C)CC(=O)Nc2cccc(F)c2)cc1[N+](=O)[O-],,54.2% (inactive)
CC1=NNC(=O)C1Cc1c(Cl)cccc1Cl (stereo not given),,59.1% (inactive)
Cc1ccccc1NC(=O)c1c(NC(=O)c2ccccc2F)sc2c1CCC(C)C2 (stereo not given),,20% (inactive)
O=C1NC(=O)N(Cc2ccco2)C(=O)/C1=C\c1ccc(-c2ccc(F)cc2)o1,11.2 µM (active),
CCOP(=O)(OCC)C(Nc1cccc(C)c1)c1ccc(F)cc1 (stereo not given),,29.3% (inactive)
O=c1c2ccccc2nc(/C=C/c2ccc(F)cc2)n1-c1ccccc1O,,145% (inactive)
COc1cc(C2c3cc4c(cc3C(O)C3COC(=O)C23)OCO4)cc(OC)c1OC (stereo not given),inactive,
O=C(O)/C=C/c1ccc2c(c1)OCO2,,-23.3% (inactive)
CC(C)N1C(=S)SC(C)(C)C1n1oc(=O)n(-c2ccc(Cl)c(Cl)c2)c1=O (stereo not given),,24% (inactive)
CC(=O)NBr,,-4.33% [at 58.9 µM] (inactive)
COc1cc([C@@H]2c3cc4c(cc3[C@H](OC(C)=O)[C@H]3COC(=O)[C@H]23)OCO4)cc(OC)c1OC,,10.4% (inactive)
Cc1cc(/C=C2/C(=O)NC(=O)N(Cc3ccco3)C2=O)c(C)n1-c1ccc(C(=O)O)cc1,14.1 µM (active),
CC(=O)c1c(O)c(C)c(O)c(Cc2c(O)c3c(c(C(=O)/C=C/c4ccccc4)c2O)OC(C)(C)C=C3)c1O,50.1 µM (active),
O=c1[nH]c(=S)[nH]c(O)c1/C=C1\C=Nc2ccccc21,,60.1% (inactive)
O=C1C=C(NS(=O)(=O)c2ccccc2)C(=O)c2ccccc21,,37.4% (inactive)
CCOC(=O)c1ncn2c1[C@@H]1CCCN1C(=O)c1cc(OC)ccc1-2,,0.794% [at 58.9 µM] (inactive)
Cc1ccc(C)c(NS(=O)(=O)c2ccc(OCC(=O)NCc3cccnc3)cc2)c1,,9.55% (inactive)
CCOC(=O)C(NS(=O)(=O)c1ccc(C)cc1)(C(F)(F)F)P(=O)(OCC(C)C)OCC(C)C (stereo not given),,34.1% (inactive)
CCOCCCNC(=O)c1c(NC(=O)c2nc(SC)ncc2Cl)sc2c1CCCC2,,17.5% (inactive)
CCc1ccccc1NC(=O)c1sc2nc3c(cc2c1N)CN(Cc1ccccc1)CC3,,31.7% (inactive)
O=C1CC(=O)N(Cc2ccccc2)C(=O)N1CCCCCCN1C(=O)CC(=O)N(Cc2ccccc2)C1=O,17.8 µM (active),
O=[N+]([O-])c1ccc(Cl)c(Cl)c1,,1.03% (inactive)
CC(=O)c1ccc(OC(=O)N2CCOCC2)cc1,,57.7% (inactive)
CCCCOP(=O)(c1ccc(N(C)C)cc1)C(O)c1cc(OC)ccc1OC (stereo not given),,59.2% (inactive)

Compound,Potency,"activity, negative = inhibition"
CC(C)(C)c1ccc(C(=O)NCc2ccco2)cc1,,37.6% (inactive)
O=C1c2ccccc2NC(c2ccccc2O)N1NS(=O)(=O)c1ccccc1 (stereo not given),,34.4% (inactive)
O=C(NCc1cccs1)c1ccc(Br)o1,,21.2% (inactive)
CCN(CC)C(=O)Oc1ccc(Br)cc1C(=O)Nc1ccc(F)c(Cl)c1,,100% (inactive)
CC(CCn1cccn1)NC(=O)CCc1nnc(CCc2ccccc2)o1 (stereo not given),,67.6% (inactive)
c1csc(-c2nnc(COc3ccc4c(c3)OCO4)o2)c1,,108% (inactive)
Cc1nnc(NCc2ccccc2)c2c1nnn2Cc1ccc(F)cc1,,51.9% (inactive)
O=C(CN1CCCC1=O)NCCc1ccccc1,,-3.26% (inactive)
COc1ccc(N2C(=O)/C(=C/c3ccco3)C(=O)NC2=S)cc1,4.47 µM (active),
S=C(Nc1ccc(Br)cc1Cl)N1CCC2(CC1)OCCO2,,56.3% (inactive)
Cc1ncoc1C(=O)NCCC(c1ccccc1)c1ccccc1,,63.3% (inactive)
Cc1ccc(NC(=O)O/N=C/c2cccc([N+](=O)[O-])c2)cc1,,55.3% (inactive)
N#Cc1c(Cl)c(Cl)c(Cl)c(C#N)c1Cl,1.58 µM (active),
O=P1(Oc2ccccc2)CC(O)C(O)C(COCc2ccccc2)O1 (stereo not given),,26.2% (inactive)
O=C1NC(=O)N(c2ccccc2)C(=O)/C1=C/c1ccc([N+](=O)[O-])s1,11.2 µM (active),
CCOc1ccc(C(NC(=O)c2cc(OC)c(OC)c(OC)c2)c2cc(Cl)c3cccnc3c2O)cc1 (stereo not given),,18.7% (inactive)
O=C(C1CCN(S(=O)(=O)c2ccc(Br)s2)CC1)N1CCN(c2ccccc2)CC1,inactive,
Cn1c(=O)oc2cc(S(=O)(=O)N3CCC(C(=O)Nc4ccc(OC(F)(F)F)cc4)CC3)ccc21,,49.5% (inactive)
CO[C@H]1[C@@H](O)[C@@H](C)O[C@H](O[C@H]2[C@H](Oc3cccc4c(O)c5c(=O)oc6ccc(C)c7c(=O)oc(c34)c5c67)O[C@H](C)[C@H](O)[C@@H]2O)[C@@H]1O,20 µM (active),
CNCC[C@H](Oc1ccc(C(F)(F)F)cc1)c1ccccc1,,-5.09% [at 58.9 µM] (inactive)
CCCCN1C2CCC1CC(OC(c1ccc(F)cc1)c1ccc(F)cc1)C2 (stereo not given),,4.09% [at 58.9 µM] (inactive)
O=S(=O)(Nc1ccc2[nH]ncc2c1)c1ccccc1Cl,,37.5% (inactive)
Cn1cc(/C=C/c2nc3ccccc3c(=O)n2-c2ccccc2)c2ccccc21,,43.9% (inactive)
CCOC(=O)c1ccc(N2C(=O)c3[nH]nc(-c4ccccc4)c3C2c2ccc(C(C)C)cc2)cc1 (stereo not given),,31.9% (inactive)
O=C(O)c1cc[c]([Sb](=[O])([OH])[OH])cc1[N+](=O)[O-],1 µM (active),
O=c1c2ccccc2nc(/C=C/c2ccco2)n1-c1ccccc1O,44.7 µM (active),
O=C(c1ccccc1[N+](=O)[O-])N1CCC2(CC1)OCCO2,,58.5% (inactive)
